This note sets out measurements from PubChem BioAssay.

The target of test [1] is Protein Mdm4 (Homo sapiens) + E3 ubiquitin-protein ligase Mdm2 (Homo sapiens) (UniProt O15151+Q00987). The experiment in a line: human Mdm2/MdmX binding disruption – cell-based, luminescence, single concentration, set 2, confirmation (AID 504601;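 active = mean inhibition of the luminescence signal across two replicates at or above 26 percent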). To be noted: SaOS-2 split-luciferase Mdm2/MdmX complementation, at 8 µM, stronger effect = higher value.
Protein Mdm4 (Homo sapiens) + E3 ubiquitin-protein ligase Mdm2 (Homo sapiens), sequence (O15151 whole entry, looked up): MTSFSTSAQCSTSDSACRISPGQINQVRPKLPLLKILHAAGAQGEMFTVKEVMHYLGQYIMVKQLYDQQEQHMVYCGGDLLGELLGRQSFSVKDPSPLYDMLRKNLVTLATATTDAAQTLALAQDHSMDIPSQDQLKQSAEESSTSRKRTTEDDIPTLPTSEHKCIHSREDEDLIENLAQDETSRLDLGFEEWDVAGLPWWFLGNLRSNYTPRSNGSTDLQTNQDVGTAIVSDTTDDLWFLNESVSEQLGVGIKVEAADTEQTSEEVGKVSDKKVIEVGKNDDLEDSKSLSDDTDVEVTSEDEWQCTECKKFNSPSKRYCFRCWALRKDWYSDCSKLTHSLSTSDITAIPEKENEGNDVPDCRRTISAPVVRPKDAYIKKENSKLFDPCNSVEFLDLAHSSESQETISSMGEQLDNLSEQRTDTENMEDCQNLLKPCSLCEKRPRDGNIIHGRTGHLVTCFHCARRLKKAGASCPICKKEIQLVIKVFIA
Protein Mdm4 (Homo sapiens) + E3 ubiquitin-protein ligase Mdm2 (Homo sapiens), sequence (Q00987 whole entry, looked up): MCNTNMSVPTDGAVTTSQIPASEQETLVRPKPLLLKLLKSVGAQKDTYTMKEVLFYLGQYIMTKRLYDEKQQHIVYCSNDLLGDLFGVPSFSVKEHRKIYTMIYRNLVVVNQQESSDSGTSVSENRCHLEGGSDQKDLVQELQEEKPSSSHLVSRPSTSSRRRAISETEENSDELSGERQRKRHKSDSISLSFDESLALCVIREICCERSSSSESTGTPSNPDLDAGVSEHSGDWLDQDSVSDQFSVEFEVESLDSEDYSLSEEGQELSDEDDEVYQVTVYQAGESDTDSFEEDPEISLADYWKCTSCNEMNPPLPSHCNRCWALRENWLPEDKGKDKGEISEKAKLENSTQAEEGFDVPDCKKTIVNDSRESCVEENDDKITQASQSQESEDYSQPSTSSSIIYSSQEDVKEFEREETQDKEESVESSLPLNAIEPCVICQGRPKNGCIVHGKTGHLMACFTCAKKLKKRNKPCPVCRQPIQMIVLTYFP
Test [2] in a line: NF-kB reporter suppression in CF airway cells – cell-based, GFP fluorescence, single concentration, confirmation (AID 602472; in the data active = inhibition above about 40%;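 also: stimulus PAF is a Pseudomonas aeruginosa filtrate and not platelet activating factor; plate controls were DMSO wells with stimulus for no effect and unstimulated DMSO wells for full effect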). The settings on record: KKLEB CF airway cells, PAF-induced NF-kB-GFP fluorescence, overnight; at 5 µM; stronger effect = higher value.
A short description of test [3]: NFkB reporter suppression in cystic fibrosis bronchial cells – cell-based, uHTS hits, panel, cytotoxicity readout, dose response (AID 624344). To be noted: CF bronchial epithelial cells, PAF-induced NFkB reporter inhibition, with PAF, run 1; at 79 µM (top of the series) unless noted.
Experiment in test [4]: as above
To be noted: CF bronchial epithelial cells, PAF-induced NFkB reporter inhibition, with PAF, run 2; at 79 µM (top of the series) unless noted.

The nature of test [5]: HIF-2a driven luciferase blockers, single dose – luminescence, 786-0 RCC cells, confirmation (AID 651580;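 active = mean inhibition across four replicates of at least 40 percent at the single tested concentration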). To be noted: HIF-2a luciferase reporter luminescence, overnight, at 18.8 µM, stronger effect = higher value. (In a reporter assay the amount or activity of a reporter protein is the signal.)
Test [6] in a line: HIF-1a luciferase reporter signal reduction – MiaPaCa-2 cells, single concentration, counter-screen for HIF-2a inhibitor project, confirmation (AID 651589;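 active = mean inhibition of the reporter signal across four replicates at the single tested dose of 50% or more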). The settings on record: MiaPaCa-2 HIF-1a luciferase reporter, desferoxamine, overnight; at 18.8 µM; stronger effect = higher value.
The target in test [7] is Tumor necrosis factor receptor superfamily member 10B (Homo sapiens) (UniProt O14763). The experiment in a line: viability loss of caspase-8 NB7 cells with TRAIL – with/without TRAIL, luminescence panel, confirmation (AID 651596; in the data active = activity above about 50%). The settings on record: NB7 neuroblastoma + caspase-8, TRAIL sensitization, NB7 Caspase-8, with TRAIL, mean of runs, at 10 µM, stronger effect = higher value.
Tumor necrosis factor receptor superfamily member 10B (Homo sapiens), sequence (O14763 whole entry, looked up): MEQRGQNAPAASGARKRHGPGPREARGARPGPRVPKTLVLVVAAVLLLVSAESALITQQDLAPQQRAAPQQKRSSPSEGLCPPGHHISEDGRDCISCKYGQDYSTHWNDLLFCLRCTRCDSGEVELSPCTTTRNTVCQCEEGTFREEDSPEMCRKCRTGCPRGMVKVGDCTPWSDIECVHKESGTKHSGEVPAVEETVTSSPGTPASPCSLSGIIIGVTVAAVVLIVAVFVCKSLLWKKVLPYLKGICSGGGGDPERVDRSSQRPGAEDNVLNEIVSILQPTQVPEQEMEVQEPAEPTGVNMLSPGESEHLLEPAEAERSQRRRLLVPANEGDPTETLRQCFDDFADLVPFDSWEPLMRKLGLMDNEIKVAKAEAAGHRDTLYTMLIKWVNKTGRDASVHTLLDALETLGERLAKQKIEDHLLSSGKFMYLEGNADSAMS

Experiment in test [8]: as above
The settings on record: NB7 neuroblastoma + caspase-8, without TRAIL, NB7 Caspase-8, without TRAIL, mean of runs, at 10 µM.

Test [9] can be described thus: apoptosome-driven caspase-3 activation blockers – biochemical, fluorescence, DEVD-Rh110, 20 µM, confirmation (AID 504614).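 Also: plate controls were DMSO wells for no effect and DEVD-CHO caspase inhibitor control wells for full effect.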 To be noted: reconstituted apoptosome, caspase-3 DEVD-Rh110 fluorescence; at 20 µM; stronger effect = higher value.
Test [10] can be described thus: detection-step artefacts after completed caspase reaction – biochemical, fluorescence, Rh110, 20 µM, artefact control for Apaf-1 inhibitor project, confirmation (AID 504615;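 active = signal rise of 40% or more at 20 µM, treated as a fluorescence artifact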). To be noted: quenched caspase reaction, at 20 µM, stronger effect = higher value.
Test [11] can be described thus: inhibition of PEG-3 promoter luciferase signal – cell-based, HeLa, luciferase reporter, single concentration, confirmation (AID 602417;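 active = at 20 µM dose, 40% or more inhibition averaged across four replicates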). To be noted: HeLa PEG-Prom luciferase reporter, luminescence, overnight; at 20 µM; stronger effect = higher value.
Test [12] addresses PEG-3 (UniProt Q6IN02). In words: inhibition of PEG-3 promoter-driven reporter – cell-based, HeLa, luciferase, CREF/GAPDH counter-screen panel, dose response (AID 624167). To be noted: CREF/GAPDH counter-screens; HeLa PEG-Prom luciferase reporter, overnight, run 1, dose range 1, at 100 µM (top of the series) unless noted. (The purpose of a counterscreen is to sort out artefacts and off-target activity.)

Test [13] deals with PEG-3 (UniProt Q6IN02). The description is as above. To be noted: CREF/GAPDH counter-screens; HeLa PEG-Prom luciferase reporter, overnight, run 2, dose range 1, at 100 µM (top of the series) unless noted.
PEG-3, sequence (Q6IN02 whole entry, looked up): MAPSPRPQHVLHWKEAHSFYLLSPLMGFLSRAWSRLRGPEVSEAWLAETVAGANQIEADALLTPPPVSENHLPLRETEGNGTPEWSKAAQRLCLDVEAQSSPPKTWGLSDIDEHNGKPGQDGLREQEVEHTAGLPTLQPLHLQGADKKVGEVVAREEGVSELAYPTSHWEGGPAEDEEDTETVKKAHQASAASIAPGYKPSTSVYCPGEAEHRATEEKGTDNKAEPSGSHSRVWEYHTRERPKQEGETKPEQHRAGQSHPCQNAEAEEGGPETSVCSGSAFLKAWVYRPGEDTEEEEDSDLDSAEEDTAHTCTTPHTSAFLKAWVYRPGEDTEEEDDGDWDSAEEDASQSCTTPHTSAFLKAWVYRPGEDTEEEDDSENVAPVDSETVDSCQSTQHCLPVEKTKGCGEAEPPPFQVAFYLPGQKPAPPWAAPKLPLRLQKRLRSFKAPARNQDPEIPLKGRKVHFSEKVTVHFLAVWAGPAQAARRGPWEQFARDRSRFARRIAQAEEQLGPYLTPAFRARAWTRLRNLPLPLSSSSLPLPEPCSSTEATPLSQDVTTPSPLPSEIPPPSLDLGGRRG
A short description of test [14]: fluorescence interference of Apaf-1 inhibitor hits, dose response, artefact control for Apaf-1 inhibitor project (AID 588538; call rule not given here). The settings on record: fluorescence interference counterscreen, Apaf-1 assay format.

The other results are listed elsewhere or left out. Active and inactive are the calls of the source.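 The calls were made as follows, unless noted: active = mean inhibition of at least 40% at 20 µM; inactive = the rest.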 Where only a bound is given, the exact number is not on record here.

In the case of `O=C(Nc1ccc(C(=O)N2CCOCC2)cc1)Nc1cccc(C(F)(F)F)c1`, the inhibition in test [1] was 84.2% (active); in test [2], 58.5% (active); in [3], 108%; in test [4], 94.7%.
Regarding `CCN(CC)S(=O)(=O)c1ccc(NC(=O)c2cccnc2Cl)c(NC(=O)c2cccnc2Cl)c1`, the inhibition is 75.5% (active) in test [1], 91.6% (active) in test [5] and 62.3% (active) in test [6].
As for `CCOC(=O)/C(=C\c1ccc([N+](=O)[O-])cc1)C(=O)c1cc(C(C)=O)c(Nc2ccccc2)s1`, the inhibition in test [1] is 100% (active). The activity in [7] is 95.3%; in [8], 95.6%.
For the molecule `O=C(O)c1cc(Cl)c(Cl)cc1C(=O)Nc1cccc2ncccc12`, the inhibition in test [9] was 1.69% (inactive). For the same molecule, in [10], the activation (fluorescence interference) was -4.02% (inactive).
As to `NC(N)=NCCCc1cn(CC(=O)N2CCNCC2)nn1`, the inhibition in test [9] is 9.2% (inactive). For the same molecule, the activation (fluorescence interference) in test [10] is -2.11% (inactive).
The like results for `COc1ccc2sc(-c3ccccc3OC)c(-c3ccc(OCCN4CCCC4)cc3)c2c1` were, in that order, 27.1% (inactive) and 6.49% (inactive).
Turning to `c1ccc(C[C@H]2CNCCN2CCC23CC4CC(CC(C4)C2)C3)cc1`, in [9], the inhibition is 1.61% (inactive). For the same molecule, in test [10], the activation (fluorescence interference) is -3.75% (inactive).
Consider `CN(C)CC(O)COc1ccc(C(C)(C)c2ccc(OCC(O)CN(C)C)cc2)cc1` (stereo not given), for which the inhibition in [1] was 94.2% (active); in [11], 53% (active); in the test with PEG-3 [12] it was 101%; in the test with PEG-3 [13] it was 99.7%.
Take `CC(=O)Nc1ccc(NC(=O)C(C)OC(=O)c2ccccc2C(=O)c2ccc(Cl)c([N+](=O)[O-])c2)cc1` (stereo not given): the inhibition is 102% (active) in test [1], 72.6% (active) in test [2], 102% in test [3] and 98.8% in test [4].
Regarding `NC[C@H](Cc1ccccc1)NCCc1cc(C(F)(F)F)cc(C(F)(F)F)c1`, the inhibition in test [9] was 17.2% (inactive). Further, the activation (fluorescence interference) in test [10] was 11.5% (inactive).
In the case of `C=CCC[C@H](Cc1ccc(F)cc1)C(=O)OC[C@@H](NC(=O)[C@@H](CC=C)CC(=O)N[C@H](CO)Cc1ccccc1)C(C)(C)C`, the inhibition in test [9] was 14.6% (inactive). In test [10], the activation (fluorescence interference) is 3.46% (inactive).
Take `COCC(C)OC(=O)c1c(N)n(CCCN2CCOCC2)c2nc3ccccc3nc12` (stereo not given): the inhibition in [9] was 12.4% (inactive). For the same molecule, the activation (fluorescence interference) in test [10] is 0.94% (inactive).
For `Cc1ccc(CS(=O)(=O)c2ncc(Cl)c(C(=O)Nc3nnc(C)s3)n2)cc1`, the inhibition is 103% (active) in [1], 31.5% (inactive) in test [5] and 104% (active) in [6]. The activity in test [7] and in test [8] was 97.2% in each case.
`Cc1ccc2c(c1)C1CN(C)CCC1N2S(=O)(=O)c1ccc(Oc2ccc([N+](=O)[O-])cc2)cc1` (stereo not given): the inhibition in test [9] was 20.2% (inactive). In test [10], the activation (fluorescence interference) is 1.73% (inactive).
`Cc1cc(C)n(-c2nc(SCC(=O)N3CCCC3)c3c4c(sc3n2)CCCC4)n1`: the inhibition in test [9] is 26.4% (inactive). Also, the activation (fluorescence interference) in test [10] is 8.64% (inactive).
As to `CC1CCCCC1NC(=O)/C(C#N)=C/C=C/c1ccccc1[N+](=O)[O-]` (stereo not given), the inhibition was 103% (active) in [1], 50.3% (active) in [5] and 106% (active) in [6].
Regarding `O=C(CC(O)(C(F)(F)F)C(F)(F)F)Nc1ccc(Cl)c(Cl)c1`, in test [1], the inhibition was 103% (active). Further, the activity in test [7] turned out to be 61.6%; in test [8], 63.1%.
For `O=C1[C@H]2[C@@H](c3ccc(F)cc3)N3C(=O)N(c4ccc(C(F)(F)F)cc4)C(=O)[C@@]3(Cc3ccccc3)[C@H]2C(=O)N1C1CCCCC1`, the inhibition in test [1] was 101% (active).
As to `Cc1cc2oc3ccc(NCCC4CCCN4C)cc3c(=O)c2cc1C` (stereo not given), in test [9], the inhibition was 10.1% (inactive). Moreover, in [10], the activation (fluorescence interference) was 4.87% (inactive).
Regarding `CCCCCCCCCCOC(=O)Cn1c(COc2ccc(C)cc2)[n+](C)c2ccccc21`, the inhibition is 103% (active) in test [1] and 81.3% (active) in [9]. For the same molecule, the activation (fluorescence interference) in [10] was 25.8% (inactive). For the same molecule, in test [14], the IC50 is > 100 µM (inactive).
`COc1ccc(C(CCN(Cc2ccc(OC)c(OC)c2)C(=O)CCl)c2ccccc2)cc1` (stereo not given): the inhibition in [1] was 103% (active). For the same molecule, the activity in [7] and in test [8] was 99.7% in each case.
On to `Cc1c(-c2nn(C)c(=O)c3ccccc23)oc2ccc(F)cc2c1=O`, for which, in test [9], the inhibition was 77.4% (active). Moreover, the activation (fluorescence interference) in test [10] is 2.5% (inactive).
`CCOC(=O)N1CCC(NC(=O)C(C)n2c3ccccc3c3cnn(C)c(=O)c32)CC1` (stereo not given): the inhibition in test [9] was 14% (inactive). Also, the activation (fluorescence interference) in [10] is 17.6% (inactive).
The like results for `c1ccc2c(CCN3CCNC[C@H]3Cc3cccc4ccccc34)cccc2c1` were, in that order, 24.8% (inactive) and 8.34% (inactive).
As for `COc1cccc(/C=N/Nc2cc(C)nc(-c3ccccc3O)n2)c1O`, the inhibition is 99.7% (active) in [1], 94.4% (active) in test [11], 100% with PEG-3 [12] and 102% with PEG-3 [13].
Regarding `CCOc1c(Br)cc(/C=C2\C(=O)N(CCC#N)N=C2C)cc1OC`, in [9], the inhibition is 13.1% (inactive). Further, in [10], the activation (fluorescence interference) was 1.73% (inactive).
With `Cc1cccc(NC(=O)c2nc(S(=O)(=O)Cc3ccccc3)ncc2Cl)c1`, the inhibition in test [1] was 103% (active); in test [11] it was 98.3% (active); in [2] it was 96.7% (active); in test [5] it was 100% (active); in [6] it was 103% (active); in test [3] it was 86.6%. Also, the inhibition in test [4] stood at 95.1%. Further, the activity in test [7] was 55.2%; in test [8] it was 98.5%.
For the molecule `CCC(C)(C)c1ccc(OCC(=O)N(C)C)c(C(C)(C)CC)c1`, the inhibition in test [9] is 17.9% (inactive). Further, in [10], the activation (fluorescence interference) is 8.45% (inactive).

As a reminder, the inhibition is the drop in the measured response relative to a control, in per cent. One may read the IC50 as the concentration needed to halve the response being measured.
